From PubChem
Compounds with a hit are over-represented: about 2.8% of the library has one in this group of screens.
HIF-2a inh: HIF-2a reporter inhibitors, primary screen, luminescence, 786-0 RCC cells | inhibition, % at 18.8 µM | 786-0 RCC cells HIF-2a reporter, luciferase luminescence, overnight | 360,000 compounds, 0.72% hits;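 active = inhibition of the luminescence signal of 40% or more relative to plate controls, in a single-dose primary screen at 18.75 µM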
CF NFkB block: inhibitors of PAF-induced NF-kB signaling, primary screen, cell-based, GFP fluorescence, uHTS. KKLEB NF-kB-GFP reporter, GFP fluorescence overnight. inhibition, % at 5 µM. 360,000 compounds, 0.86% hits;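 active = at least 50% inhibition at 5 µM, scaled per plate between neutral and stimulator controls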;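 also: PAF is a Pseudomonas aeruginosa culture filtrate used as stimulus; plate controls were PAF-stimulated DMSO wells for no effect and unstimulated DMSO wells for full effect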
Peg3 prom inh: Peg3 promoter-driven luciferase inhibitors, primary screen, cell-based, HeLa, luciferase luminescence; HeLa PEG-Prom luciferase reporter, overnight; inhibition, % at 20 µM; 360,000 compounds, 1.7% hits; AID 588405, 2011;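 active = inhibition of at least 50% at 20 µM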
KKLEB tox: cytotoxicity in KKLEB CF airway cells, primary screen, cytotoxicity control for CF NF-kB inhibitor project, cell-based, uHTS, fluorescence assay plates. AID 602141, 2011. activity change (cytotoxicity), % at 5 µM. KKLEB CF airway cells viability, ATPlite luminescence, overnight; stronger effect = lower value; cells stimulated with P. aeruginosa culture filtrate. 360,000 compounds, 0.36% hits;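 active = corrected activity change at or below -50% at 5 µM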
Shn3 inh set2: reduction of Shn3 3'UTR firefly luciferase signal, primary screen, Schnurri-3 inhibitor project, cell-based, Clone20 osteoblasts, set 2; Clone20 osteoblast Shn3 3'UTR firefly luciferase, 24 h; inhibition, % at 12.5 µM; 360,000 compounds, 0.52% hits; AID 588674, 2011;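 active = mean inhibition of at least 75% with every replicate also reaching 75%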;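 also: 0% = median of neutral control wells and 100% = pilot-screen positive control compound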
MITF TRPM1 inh: inhibitors of MITF-dependent TRPM1 promoter reporter, primary screen, cell-based, SK-MEL-5, single point, luciferase; inhibition, % at 12.5 µM; 330,000 compounds, 0.83% hits; SK-MEL-5 TRPM1 promoter luciferase, 24 h;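 active = mean inhibition across replicates of 60% or more, whatever share of single replicates reaches that level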
* hit, by the source's call; ? = inconclusive; nt = not tested or not shown.

SMILES	HIF-2a inh	CF NFkB block	Peg3 prom inh	KKLEB tox	Shn3 inh set2	MITF TRPM1 inh
C/C(=N\NC(=O)C(O)c1ccccc1)c1ccc(Br)s1 (stereo not given)	-11.2	-17.7	-1.8	1.9	1.0	-14.1
Cc1nc(N2CCOCC2)[nH]c(=O)c1C	4.0	-4.5	-25.1	0.9	-8.8	7.2
CC(C)NS(=O)(=O)c1ccc(CCC(=O)Nc2cc(Cl)ccc2Oc2ccccc2)cc1	24.9	6.3	28.8	-4.2	82.6	11.2
O=C(NC1CCCCC1)C(c1ccc(F)cc1)N(Cc1ccccc1)C(=O)CN1C(=O)c2ccccc2S1(=O)=O (stereo not given)	5.6	7.9	67.6*	-22.7	0.7	5.9
FC(F)(F)c1cc(CCN2CCNC[C@@H]2Cc2ccccc2)cc(C(F)(F)F)c1	-2.0	24.7	102.0*	-10.6	40.4	80.7*
N#CC(C#N)=C(Nc1ccc(F)cc1)SCc1cccc(Br)c1	-32.9	51.3*	20.6	-41.8	77.0	62.7*
C1CCCCCC(NCCN2CCNCC2)CCCCC1	-1.5	14.8	100.9*	-10.6	11.7	46.5
Cc1ccc2nc(Cl)c(/C=N/n3c(C)nnc3C)cc2c1	-50.5	-28.1	-39.4	-6.1	-9.8	1.5
CSc1ccc2c(c1)N(CCC1CCCCN1C)c1ccccc1S2 (stereo not given)	-18.6	28.6	99.1*	-8.7	-6.2	-5.7
O=C1CC2(CCN(C(=O)c3ccccc3F)CC2)Oc2ccccc21	13.0	13.6	13.0	-6.9	87.3*	-5.9
OC(CNCC(c1ccc(Cl)cc1Cl)c1c[nH]c2ccccc12)c1ccccc1 (stereo not given)	17.5	19.0	109.8*	-16.8	35.8	100.2*
Cc1ccc(C(=O)NCCN2CCC(n3c(=O)[nH]c4ccccc43)CC2)cc1C	-14.2	nt	nt	nt	nt	nt
O=C(NCCCN1CCCCCC1)c1ccc2c(Cl)c3c(nc2c1)CCCC3	-7.6	-6.1	13.6	6.1	-0.2	-2.1
CCCCNc1c(-c2ccc(OC)c(SC3CCCCC3)c2)nc2ccc(C)cn12	-49.8	22.4	97.9*	-6.2	96.0*	7.1
O=C(NC1CCCCC1)C(c1ccc(F)cc1)N(CCc1ccccc1)C(=O)CN1C(=O)c2ccccc2S1(=O)=O (stereo not given)	0.1	18.7	79.2*	-20.4	22.7	64.2*
CCCCCCCCCCCCCCCC[N+](C)(C)Cc1ccc(F)cc1	37.1	10.4	105.4*	-31.9	?	28.4
CCOc1ccc(-n2c(C)c(C(=O)OC)c3cc(O)ccc32)cc1	17.6	23.6	15.4	-0.4	-0.1	-2.1
Cn1c(SCC(=O)N/N=C/c2ccc([N+](=O)[O-])s2)nnc1-c1ccccc1	16.2	-2.6	64.1*	-13.8	82.5	71.3*
Cc1csc(NC(=O)CSc2nc3[nH]c(=O)cc(O)c3s2)n1	30.4	70.6*	99.0*	-18.8	75.9	87.1*
CN1CCN(C(=O)c2ccc(-c3ccc(F)c(F)c3)c3ccoc23)CC1	7.7	-5.0	8.5	-8.5	14.5	nt
CCCN(CCC)c1nc(-c2ccccn2)nc2ccccc12	17.1	4.3	51.5*	-22.4	76.4	44.0
Cc1ccc(N/N=C(\C#N)C(N)=S)cc1C	-80.4	67.1*	-7.8	-0.4	-34.8	2.2
COc1ccc(Br)cc1CN1CCN(Cc2c[nH]c3ccccc23)CC1	15.7	10.1	52.0*	-4.8	39.8	10.7
C=CCc1cccc2cc(C(=O)Nc3ccc(CC(=O)O)cc3)c(=O)oc12	64.5*	5.6	-40.3	-6.1	2.3	24.8
N#Cc1nc(-c2ccc(OCc3ccc(Cl)cc3)cc2)oc1N1CCC(C(N)=O)CC1	-52.8	-7.4	5.6	-1.3	27.4	-7.8
SMILES	HIF-2a inh	CF NFkB block	Peg3 prom inh	KKLEB tox	Shn3 inh set2	MITF TRPM1 inh
Cc1nn(CC(=O)Nc2ccc(S(N)(=O)=O)cc2)c(=O)c2ccccc12	12.5	0.8	0.0	-2.8	3.2	-4.5
COc1cc(-c2noc(C)c2C#Cc2ccccn2)cc(OC)c1OC	-13.2	11.1	-3.2	-7.0	9.7	20.8
CCN1CCN(CCCNC(=O)c2ccc3c(Cl)c4c(nc3c2)CCCC4)CC1	-18.4	18.7	73.6*	-4.4	-0.9	91.6*
CCOc1cc(CNCCO)cc(Br)c1OCc1ccc(Cl)cc1	-11.6	3.5	101.0*	-12.0	-13.2	20.9
Oc1ccc(C[C@H]2CNC(=S)N2CC2CCCN2C[C@H](Cc2ccccc2)N2C[C@H](Cc3ccc(O)cc3)N(CC3CCCCC3)C2=S)cc1 (stereo not given in full)	-9.9	36.3	96.8*	-2.0	7.7	nt
O=C(NCCO)c1ccc(-c2cnc3cccnn23)cc1	-16.2	23.3	-22.2	1.9	7.2	nt
Cc1cc(S(=O)(=O)ON2C(=O)c3ccccc3C2=O)ccc1F	34.2	7.6	61.3*	-8.2	-0.9	43.5
CN(CC(=O)Nc1ccc(OC(F)(F)F)cc1)C(=O)Cc1cccs1	-22.3	-8.4	-1.9	3.6	-1.8	-15.3
O=C(CCl)NC(=O)NC12CC3CC(CC(C3)C1)C2	20.0	1.3	63.1*	-10.9	-9.5	23.9
O=C(Nc1ccccc1)c1cn(CCBr)cn1	-180.3	3.0	-152.6	-7.7	-60.8	-36.1
COc1cc2cc3c(N)c(C(=O)NCc4ccco4)sc3nc2cc1OC	-8.8	-5.2	-67.1	-6.8	-25.4	-51.4
